Laboratory results: the supplement of paper PMC6555819

How the values were obtained:
Assay in all cases: PBM binding z-score (relative to random genomic background probes); higher = stronger binding; sequences stand for … in GC…GCGATTGACAGCGTAGAATGAAGG
[1] = system: FXR:RXRa (NR concentration 270 nM, RXRa partner concentration 90 nM)
Summary of the method: (§1)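 Binding z-scores were set against random background probes. The data came from custom Agilent 4×180K protein-binding microarrays carrying double-stranded probes with 34-nt variable regions, incubated 1 h with ligand-free nuclear receptor dimers. Partner-specific antibodies detected binding, and scanned fluorescence was regression-normalized.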

[2] = system: LXRa:RXRa (NR concentration 270 nM, RXRa partner concentration 90 nM)
Summary of the method: as §1

[3] = system: LXRa homodimer (NR concentration 270 nM)
Summary of the method: as §1

[4] = system: LXRb:RXRa (NR concentration 270 nM, RXRa partner concentration 90 nM)
Summary of the method: as §1

[5] = system: LXRb homodimer (NR concentration 270 nM)
Summary of the method: as §1

[6] = system: PPARa:RXRa (NR concentration 270 nM, RXRa partner concentration 90 nM)
Summary of the method: as §1

[7] = system: PPARg:RXRa (NR concentration 180 nM, RXRa partner concentration 90 nM)
Summary of the method: as §1

[8] = system: PPARg:RXRa 270nM:90nM, anti-RXR (NR concentration 270 nM, RXRa partner concentration 90 nM)
Summary of the method: as §1

[9] = system: PPARg:RXRa 30nM:10nM, anti-RXR (NR concentration 30 nM, RXRa partner concentration 10 nM)
Summary of the method: as §1

[10] = system: PPARg:RXRa 90nM:30nM, anti-RXR (NR concentration 90 nM, RXRa partner concentration 30 nM)
Summary of the method: as §1

[11] = system: PPARg:RXRa DBDmut IVT, anti-RXR (DBD mutation: RXRa K156A/R161A, NR concentration 270 nM, RXRa partner concentration 90 nM)
Summary of the method: as §1

[12] = system: PPARg:RXRa IVT, anti-PPARg (NR concentration 270 nM, RXRa partner concentration 90 nM)
Summary of the method: as §1

[13] = system: PPARg DBDmut:RXRa IVT, anti-PPARg (DBD mutation: PPARg1 K132A/R137A, NR concentration 270 nM, RXRa partner concentration 90 nM)
Summary of the method: as §1

[14] = system: PPARg DBDmut IVT, anti-PPARg (DBD mutation: PPARg1 K132A/R137A, NR concentration 270 nM)
Summary of the method: as §1

[15] = system: PPARg homodimer (NR concentration 180 nM)
Summary of the method: as §1

[16] = system: PXR:RXRa (NR concentration 270 nM, RXRa partner concentration 90 nM)
Summary of the method: as §1

[17] = system: PXR homodimer (NR concentration 270 nM)
Summary of the method: as §1

[18] = system: RARa:RXR (NR concentration 270 nM, RXRa partner concentration 90 nM)
Summary of the method: as §1

[19] = system: RARa homodimer (NR concentration 270 nM)
Summary of the method: as §1

[20] = system: RARb:RXRa (NR concentration 270 nM, RXRa partner concentration 90 nM)
Summary of the method: as §1

| Sequence | PBM binding z-score [1] | PBM binding z-score [2] | PBM binding z-score [3] | PBM binding z-score [4] | PBM binding z-score [5] | PBM binding z-score [6] | PBM binding z-score [7] | PBM binding z-score [8] | PBM binding z-score [9] | PBM binding z-score [10] | PBM binding z-score [11] | PBM binding z-score [12] | PBM binding z-score [13] | PBM binding z-score [14] | PBM binding z-score [15] | PBM binding z-score [16] | PBM binding z-score [17] | PBM binding z-score [18] | PBM binding z-score [19] | PBM binding z-score [20] |
| --- | --- | --- | --- | --- | --- | --- | --- | --- | --- | --- | --- | --- | --- | --- | --- | --- | --- | --- | --- | --- |
| GCATATATGTAATACAAGGTGAAAGTCCGATTGT | 0.416 | 0.403 | 0.269 | 0.457 | 0.00515 | 1.08 | 1.35 | 0.83 | 0.428 | 0.72 | 1.6 | 1.75 | 0.651 | 0.705 | 0.207 | 0.156 | 0.0966 | 1.35 | 0.0285 | 0.445 |
| TCAGACAGGTGAAGGTAACTTAGGTACGCAGTCG | 1.16 | 2.01 | -0.079 | 1.41 | -0.0603 | 1.46 | 0.846 | 2.45 | 4.08 | 3.11 | 2.71 | 1.37 | 0.399 | 0.159 | 1.08 | 0.989 | 0.206 | 1.27 | 0.365 | 1.15 |
| CTACCAAAGTGAACAAGGTCGTTGATTACTATTC | 0.664 | 0.808 | 0.427 | 1.39 | 0.463 | 1.34 | 0.212 | 0.215 | 0.23 | -0.0383 | 0.74 | 0.473 | 0.238 | 0.295 | 0.64 | 1.76 | 1.48 | 1.47 | 0.789 | 0.821 |
| TGTCAAAGTTCAAAGGGAACGTAAGTATCCACAC | 7.11 | 6.18 | 3.96 | 4.16 | 1.68 | 5.06 | 8.1 | 7.17 | 5.31 | 7.11 | -0.458 | 3.95 | 2.37 | 1.56 | 4.11 | 4.92 | 4.8 | 4.2 | 1.6 | 4.93 |
| TCGTGTAGGTTAGGGGCATTCAGAATGGCGTCGA | 1.04 | 0.994 | 0.245 | 1.63 | 0.909 | 1.6 | 0.371 | 1.78 | 2.01 | 2.06 | 1.79 | 1.06 | 0.425 | 0.917 | 1.52 | 0.802 | 0.406 | 1.03 | 0.812 | 1.47 |
| ATCTCTAGGTAACAAATTCAGTGAAAGAGAGGAC | 0.723 | 0.714 | 0.441 | 0.288 | 1.15 | 0.552 | 0.558 | 0.598 | 0.83 | 0.732 | 2.5 | 2.57 | 1.67 | 1.65 | 0.744 | 0.225 | 0.486 | 0.657 | 1.4 | 0.701 |
| CGTCCAAGGTCAGCAGGGCAGTGAAAGCGACGTG | 5.27 | 3.24 | -0.203 | 2.34 | -0.623 | 4.47 | 3.08 | 3.74 | 0.535 | 2.52 | 2.44 | 3.13 | -0.138 | -1.04 | 1.69 | 2.25 | 0.00417 | 3.12 | 0.417 | 5.17 |
